# Assay results as given in PubChem BioAssay (NCATS).
# “And” between values parts separate entries of the source, which are not always exact repeats. Equal values may be shown once. Inconclusive results are not listed. A call without a number means that no potency is given here. Some compounds were tested as several samples or in several runs, with calls that do not always agree. The source made the active and inactive calls. Unless noted, the call rests on the fitted dose curve; in most records, active means well fitted curve in the direction sought with a large enough effect; inconclusive means small, poorly fitted or top-dose-only effect, or another doubt; inactive means no such curve, though single readings can be large; an effect the other way counts as inactive or inconclusive.
# What was measured:
# [1] = Cell Proliferation Assay Versus the ED40515 IL2 Dependent ATL cell lines (AID 1053195; calls by dose curve); settings: ED40515 IL2-dependent ATL cells
# Procedure, shortened: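 IL2-dependent ED40515 ATL cells grown with IL2, 1000 cells/well in phenol red-free RPMI + 5% FBS, exposed 48 hours at 37C. Viability by CellTiter-Glo luminescence after 15 min at RT; 9.2 uM bortezomib as control.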
# [2] = High-throughput drug toxicity screening in the BPDCN cell line Cal-1 (AID 1224825; call rule not given here); settings: Cal-1 BPDCN cell viability, qHTS; at 45.8 µM (top of the series) unless noted
# Procedure, shortened: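 Exponentially growing Cal-1 cells, 500 per well in phenol red-free RPMI with 10% FBS, were exposed to compounds for 48 h at 37 °C, 5% CO2. Viability was read by CellTiter-Glo luminescence and normalised to DMSO (100%) and 9.2 uM bortezomib (0%).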
# [3] = qHTS assay for measurement of the activity of small molecule inhibitors on Zika virus induced Caspase-3 activity in human iPSC derived neural progenitor cells (hNPCs) (AID 1224857); settings: hNPCs ZIKV-induced caspase-3/7, Caspase-Glo luminescence, 6 h; series mostly up to 45.7 µM; further: nearly all actives have a fitted effect of over 65% in size; further: potency means the concentration at half of the fitted maximal effect
# Procedure, shortened: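 Pretreat hNPCs with compound 1 h; infect ZIKV 2 FFU/cell; 6 h 37 C, 5% CO2; Caspase-Glo 3/7, 30 min RT; luminescence; normalize to no-virus and virus-only wells.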
# [4] = qHTS assay for measurement of the activity of small molecule inhibitors on Zika virus induced Caspase-3 activity in human astrocytoma cells (AID 1224859); settings: SNB-19 ZIKV-induced caspase-3/7, luminescence, 6 h; series mostly up to 45.7 µM; further: potency means the concentration at half of the fitted maximal effect
# Procedure, shortened: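 Human SNB-19 astrocytoma cells in RPMI 1640 with 10% FBS receive compound one hour ahead of Zika virus at 2 FFU/cell. After 6 h infection, caspase-3/7 activity is detected by Caspase-Glo luminescence.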
# [5] = qHTS Screen of the MIPE 4.0 Collection Against Ewings Sarcoma (RDES) (AID 1259252); settings: RD-ES Ewing sarcoma viability, CellTiter-Glo, 48 h; series mostly up to 45.8 µM; further: nearly all actives have a fitted effect of over 35% in size; further: potency means the concentration at half of the fitted maximal effect
# Procedure, shortened: (§1)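 Here, cells in 5% FBS RPMI were exposed for two days (48 h) to compound dilutions added four hours after plating. ATP-based CellTiter-Glo luminescence measured viability, normalized to vehicle and no-cell blanks.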
# [6] = qHTS Screen of the MIPE 4.0 Collection Against Ewings Sarcoma (TC71) (AID 1259253); settings: TC71 Ewing sarcoma viability, CellTiter-Glo, 48 h; series mostly up to 45.8 µM; further: nearly all actives have a fitted effect of over 40% in size; further: potency means the concentration at half of the fitted maximal effect
# Procedure, shortened: as §1
# [7] = qHTS Screen of the MIPE 4.0 Collection Against Ewings Sarcoma (EW8) (AID 1259255); settings: EW8 Ewing sarcoma viability, CellTiter-Glo, 48 h; series mostly up to 45.8 µM; further: nearly all actives have a fitted effect of over 35% in size; further: potency means the concentration at half of the fitted maximal effect
# Procedure, shortened: as §1
# [8] = qHTS Screen of the MIPE 4.0 Collection Against Ewings Sarcoma (TC32) (AID 1259256); settings: TC32 Ewing sarcoma viability, CellTiter-Glo, 48 h; series mostly up to 45.8 µM; further: nearly all actives have a fitted effect of over 45% in size; further: potency means the concentration at half of the fitted maximal effect
# Procedure, shortened: as §1
# [9] = Identifying Small Molecule Inhibitors of Pancreatic Cancer Stem Cells (A2780, Spheroid) (AID 1259357); settings: Potency: A2780 spheroid viability; series mostly up to 46.1 µM;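 further: spheroids pre-formed over 14 days in stem cell medium on hydrogel; compound exposure lasted 48 h before the ATP luminescence read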
# Procedure, shortened: (§2)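 After a 4 h attachment period, compounds were pinned into wells and cultures held 48 h under standard incubator conditions. Viability was then measured as CellTiter-Glo luminescence following 10 min at room temperature.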
# [10] = Identifying Small Molecule Inhibitors of Pancreatic Cancer Stem Cells (SN12C, Adherent) (AID 1259358); settings: viability/growth inhibition; series mostly up to 46.1 µM;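 further: cell survival measured after 48 h of compound exposure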; further: potency means the concentration at half of the fitted maximal effect
# Procedure, shortened: (§3)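 Luminescent ATP readout (CellTiter-Glo) quantifies surviving cells after a 48 h drug incubation. Normalization uses DMSO wells as no inhibition and media-only wells as full inhibition; bortezomib served as positive control.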
# [11] = Identifying Small Molecule Inhibitors of Pancreatic Cancer Stem Cells (SN12C, Spheroid) (AID 1259360); settings: Potency: SN12C spheroid viability; series mostly up to 46.1 µM; further: potency means the concentration at half of the fitted maximal effect
# Procedure, shortened: as §2
# [12] = Identifying Small Molecule Inhibitors of Pancreatic Cancer Stem Cells (A278, Adherent) (AID 1259361); settings: series mostly up to 46.1 µM; further: nearly all actives have a fitted effect of over 35% in size
# Procedure, shortened: as §3
# [13] = P-glycoprotein substrates identified in KB-3-1 adenocarcinoma cell line, qHTS therapeutic library screen (AID 1346986); settings: KB-3-1 parental cells viability, CellTiter-Glo, 72 h; series mostly up to 44.5 µM; further: nearly all actives have a fitted effect of over 60% in size
# Procedure, shortened: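 KB-3-1 parental cells and P-gp-overexpressing KB-8-5-11 (colchicine omitted during assay) plated at 500 cells/well, dosed in dose-response, incubated 72 h at 37 degree C. CellTiter-Glo luminescence read; KB-8-5-11 also tested with tariquidar.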
# [14] = P-glycoprotein substrates identified in KB-8-5-11 adenocarcinoma cell line, qHTS therapeutic library screen (AID 1346987); settings: KB-8-5-11 (P-gp overexpressing) viability, CellTiter-Glo, 72 h; series mostly up to 44.5 µM; further: nearly all actives have a fitted effect of over 65% in size
# Procedure, shortened: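 P-gp-mediated resistance screen: KB-8-5-11 cells treated 72 h with compounds in dose-response. CellTiter-Glo viability.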
# [15] = qHTS assay to identify small molecule inhibitors of chordoma cells - UCH-1 (AID 1259355); settings: UCH-1 chordoma viability, CellTiter-Glo, 48 h, combination, with auranofin plus four topoisomerase inhibitors; series mostly up to 46.1 µM; further: nearly all actives have a fitted effect of over 55% in size
# Procedure, shortened: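 Luminescent ATP read-out (CellTiter-Glo, 30min at room temperature) measured viability of UCH-1 cells exposed for 48hr to test drugs at 15 concentrations, co-dosed with a five-agent combination of auranofin, camptothecin, doxorubicin, rubitecan and topotecan.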
# [16] = qHTS assay to identify small molecule inhibitors of chordoma cells - UCH-2 (AID 1259356); settings: UCH-2 chordoma viability, CellTiter-Glo ATP luminescence, 48 h; series mostly up to 46.1 µM
# [17] = High-throughput drug toxicity screening in the BPDCN cell line Gen2.2 (AID 1224824; call rule not given here;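 further: cells exposed to compounds for 48 h before reading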); settings: Gen2.2 BPDCN cells; at 45.8 µM (top of the series) unless noted
# Procedure, shortened: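 Gen2.2 cells, 500 per well in phenol red-free RPMI with 10% FBS, exposed to compounds 48 h at 37 C, 5% CO2; viability by CellTiter-Glo luminescence. Percent activity scaled to DMSO (100%) and 9.2 uM bortezomib final (0%).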
# [18] = Identifying Small Molecule Inhibitors of Pancreatic Cancer Stem Cells (Panc1, Adherent) (AID 1259362); settings: Potency: viability; series mostly up to 46.1 µM;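 further: compound exposure lasted 48 h before the viability read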
# Procedure, shortened: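 Pre-formed 14-day tumor spheroids or adherent cells dosed and incubated 48 h, 37C, 5% CO2. Viability assessed by CellTiter-Glo.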
# [19] = Natriuretic polypeptide receptor (hNpr1) antagonism - Pilot counterscreen GloSensor control cell line (AID 1347045; calls by dose curve); settings: HEK293 cGMP GloSensor cells, SNP-stimulated luminescence, 20 min; series mostly up to 38.3 µM
# Procedure, shortened: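 This counterscreen uses HEK293 cells expressing the GIP/pGS-40F cGMP biosensor. Compound-treated cells are challenged with 50 uM sodium nitroprusside, and the luciferase signal is compared before and after stimulation.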
SMILES,Potency [1],viability (% of control) [2],Potency [3],Potency [4],Potency [5],Potency [6],Potency [7],Potency [8],Potency [9],Potency [10],Potency [11],IC50 (viability decrease) [12],Potency [13],Potency [14],Potency [15],outcome [16],"cell viability, % of control (lower = more cytotoxic) [17]",Potency [18],outcome [19]
O=C(C=Cc1ccc(/C=C/C(=O)Nc2ccc(C3=NCCN3)cc2)cc1)Nc1ccc(C2=NCCN2)cc1,2.09 µM (active),104%,inactive,inactive,inactive,inactive,inactive,inactive,inactive,inactive,inactive,inactive,inactive,inactive,,,,,
CCOC(=O)C1=C[C@@]2(CC)CCCN3CCc4c(n1c1ccccc41)[C@H]32,9.5 µM (active),,,,,,,,,inactive,inactive,inactive,,,,,,,
CS(=O)(=O)c1cccc(CNc2nc(Nc3ccc4c(c3)CCC(=O)N4)ncc2C(F)(F)F)c1,3.32 µM (active),7.96%,inactive,inactive,20.9 µM (active),16.6 µM (active),13.2 µM (active),11.8 µM (active),,inactive,inactive,3.72 µM (active),,inactive,,,,,
COc1ccc2nc(S(=O)Cc3ncc(C)c(OC)c3C)[nH]c2c1 (stereo not drawn),23.5 µM (active),96.8%,inactive,inactive,16.6 µM (active),,inactive,,,inactive,inactive,,,inactive,inactive,inactive,,,
CCc1ccc(CCOc2ccc(CC3SC(=O)NC3=O)cc2)nc1 (stereo not drawn),16.6 µM (active),,inactive,inactive,0.0148 µM (active),0.296 µM (active),inactive,inactive,,inactive,inactive,,,inactive,inactive,inactive,142%,,
Cc1cc(C=c2sc3nc4ccccc4n3c2=O)c(C)n1-c1ccccc1,6.62 µM (active),,,inactive,inactive,,inactive,,,inactive,inactive,inactive,,inactive,,,74.1%,,
CNCc1ccc(-c2[nH]c3cc(F)cc4c3c2CCNC4=O)cc1,20.9 µM (active),15.1%,inactive,inactive,,,,16.6 µM (active),,,,20.9 µM (active),,inactive,,,80.5%,inactive,
Cc1[nH]c(=O)c(C#N)cc1-c1ccc2nccn2c1,,95.5%,inactive and 7.43 µM (active),inactive and 4.69 µM (active),inactive,inactive,inactive,inactive,,inactive,inactive,inactive,,inactive,inactive,inactive,220%,,inactive
Nc1ncnc2nc(-c3ccc(N4CCOCC4)nc3)cc(-c3cccc(Br)c3)c12,14.8 µM (active),,inactive,inactive,,,33.2 µM (active),,,inactive,,26.4 µM (active),inactive,inactive,,,76%,inactive,inactive
O=C1[C@H](Cc2ccc(O)cc2)N2C(=O)CCN(C(=O)NCc3ccccc3)[C@H]2CN1Cc1cccc2ccccc12,8.33 µM (active),,inactive,inactive,,2.96 µM (active),2.64 µM (active),1.87 µM (active),,16.6 µM (active),20.9 µM (active),1.05 µM (active),,,,,6.07%,,
NC(=O)c1ccc(-c2nc(-c3ccc4c(c3)OCO4)c(-c3ccccn3)[nH]2)cc1,37.2 µM (active),113%,inactive,inactive,inactive,,16.6 µM (active),inactive,,inactive,inactive,inactive,inactive,inactive,,,,inactive,
O=C(O)COCCN1CCN(C(c2ccccc2)c2ccc(Cl)cc2)CC1 (stereo not drawn),,124%,inactive,inactive,inactive,inactive,inactive,inactive,,,,,,inactive,inactive,inactive,178%,,inactive
COc1cc2c(cc1OC)CN(CCc1ccc(NC(=O)c3cccc4c(=O)c5cccc(OC)c5[nH]c34)cc1)CC2,,104%,inactive,inactive,10.5 µM (active),20.9 µM (active),,,,inactive,inactive,10.5 µM (active),,inactive,,,238%,inactive,
CCOC(=O)N1CCC(=C2c3ccc(Cl)cc3CCc3cccnc32)CC1,,87.3%,inactive,inactive,26.4 µM (active),,26.4 µM (active),23.5 µM (active),,,,,inactive,,inactive,inactive,186%,,inactive
NC(=O)c1cnccn1,,118%,inactive,inactive,inactive,inactive,inactive,inactive,,,,,inactive,inactive,inactive,inactive,146%,,inactive
NS(=O)(=O)c1cc2c(cc1Cl)NC=NS2(=O)=O,,26.7%,inactive,inactive,inactive,inactive,inactive,inactive,,,,,inactive,inactive,inactive,inactive,71.6%,,
C[C@H](NC(=O)Cc1cc(F)cc(F)c1)C(=O)N[C@@H]1C(=O)N(C)c2ccccc2-c2ccccc21,,43.1%,inactive,inactive,8.33 µM (active),10.5 µM (active),11.8 µM (active),11.8 µM (active),,inactive,inactive,inactive,inactive,inactive,,,176%,,
